From the supplement of paper PMC6555819

Each sequence was assayed on LXRb homodimer (NR concentration 270 nM) (assay: PBM binding z-score (relative to random genomic background probes); higher = stronger binding; sequences stand for … in GC…GCGATTGACAGCGTAGAATGAAGG).
Summary of the method: (§1)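 On custom Agilent 4×180K arrays, double-stranded probes with 34-nt variable regions carried direct-repeat seeds, single-nucleotide variants, half-site ablations or random human genomic background. Ligand-free nuclear receptor dimers were applied for 1 h, and binding was read with antibodies against each partner (one per run). Binding z-scores come from regression-normalized fluorescence, with the random background probes as reference.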
AATACAGGGTCATCTTAGGCCAGAGTACGCACAG gave a PBM binding z-score of 1.74. Work on TATCAAAGTTCAAAGGTAACGTAAGTATCCACAC yielded a PBM binding z-score of 3.08. For ATCGAAAGGTCCAAGGTGAGTATACCCACCCGAA, the PBM binding z-score was 0.175. TACCCTAGGTCATTGGGCCAGTATAGTACGCATC gave a PBM binding z-score of 3.83. AGAATGGGGTTACCAAAGATCAGGGAAACGCTTG was tested, and the PBM binding z-score was 0.166. With AATACAGGGTGACTAGGCCAGAGTAGGTACGAAT the PBM binding z-score was -0.0758. Sequence GTTACAGGGTCAAGGCCAGAGTACGCGTATTGAT has a PBM binding z-score of 0.463. In the case of ATATGTAGGATAGCTGGGGTCATTCAGACTAGGC, the PBM binding z-score is reported as 1.33. Sequence TACCCTAGGTCATTCAGGGGCCAGTATAGAAAGC has a PBM binding z-score of 4.99. CCTACTGGACCAAGGTCATTGATCAGTCAAAGCA showed a PBM binding z-score of 0.618. AGTCAAAGTTCATCTAGGTAACATAAGATATGCT gave a PBM binding z-score of 2.08. For GCATATAGGTAATACAAGGTCAAAGTCCGATTGT, the PBM binding z-score was 1.42. With CGTCCAAGGTCAATGCTAGATCAGTGAAAGCATT the PBM binding z-score was 0.497. For CCTACTGGGCCATTCAGAGGGCATTGATCATATG, the PBM binding z-score was -0.759. CCTACTGGGCCGTTCAGAGGTCATTGATCATATG was tested, and the PBM binding z-score was 0.189. With TGTCAATGTTCAAAGGTAACGTAAGTATCCACAC the PBM binding z-score was 0.283. ATATGTAGGTTATCGGGTCATACAGTTTGCGCAT was tested, and the PBM binding z-score was 1.35. ATATGTAGGTTACCTGGGGTCATTCAGACTAGGC gave a PBM binding z-score of 2.55. TAGCCTAGGTCATTCAGGGGCCAGCATAGAAAGC gave a PBM binding z-score of 0.706. Work on AGTCAAAGTTGAGGACGAGGTAACGTAAAGCACG yielded a PBM binding z-score of -0.483. With ACTTACGGCTCAACGAGGTTATAGCACGCGTATA the PBM binding z-score was 0.162. In the case of CACACTAGGTCACAGAGGTCAAAGTCCGTGCGTA, the PBM binding z-score is reported as 2.87. TCTGCTAGGTCAACGTTGGTCAGCTAATCTGCTA showed a PBM binding z-score of 0.362. For AGAATGAGGTTACTAAAGATCAGGGAAACGCTTG, the PBM binding z-score was 0.0247. In the case of TAGCCTAGGTCATTCAGGGGCAAGTATAGAAAGC, the PBM binding z-score is reported as 1.41. Work on CCTTACGGGTCAAGGTTATAGCCCGGGTGGTACG yielded a PBM binding z-score of -0.334. In the case of CCTTACGGGTTACTCCAGGTTATAGCATCGGAGT, the PBM binding z-score is reported as -0.167. Sequence TCTTGTAGATCGATAGAGGTTAAGAAAGTGCGCT has a PBM binding z-score of -0.0814. Work on CCTTACGGGTCACTCCAGGTCATAGCATCGGAGT yielded a PBM binding z-score of 0.548. ATATGTAGGTTAGCTGAGGTCATTCAGACTAGGC showed a PBM binding z-score of 1.12. TAGCCTAGTTCATGCGGGCCAGTATAGTGTCGGC was tested, and the PBM binding z-score was -0.772. Sequence CAAAATAGGTCACCGGAAGGTCAAAGTCCGCATG has a PBM binding z-score of 1.73. For ATCGAAAGGTCGACCAGGTGAGTATACACCGTTT, the PBM binding z-score was 0.349. GCTGCTAGGTCAACTGATGGTCATCTAAAGCTCG was tested, and the PBM binding z-score was 0.134. CCTACTGGGCCAAAGGTGATTGATTCCAATGCTC was tested, and the PBM binding z-score was -0.106. Sequence CAAACTAGGTCACAGTGGTCAAAGTCCGTGCGTA has a PBM binding z-score of -0.0137. ATATGTAGTTTATCGGGTCATTCAGTTTGCGCAT was tested, and the PBM binding z-score was 0.952. Sequence CAAACTAGGTCACAAAAGGTCAAAGTCGAATGAC has a PBM binding z-score of 3.46. For TCTAGTTGGTCTAAGGTCACACACTCGAAATGCG, the PBM binding z-score was 1.6. AATACAAGGTCATCGTAGGCCAGAGTACGCACAG showed a PBM binding z-score of 3.33.

The sequences below were run on PPARa:RXRa (NR concentration 270 nM, RXRa partner concentration 90 nM) in the same assay as above.
Summary of the method: as §1
AATACAGGGTCATCTTAGGCCAGAGTACGCACAG was tested, and the PBM binding z-score was 6.06. TATCAAAGTTCAAAGGTAACGTAAGTATCCACAC showed a PBM binding z-score of 5.56. ATCGAAAGGTCCAAGGTGAGTATACCCACCCGAA showed a PBM binding z-score of 0.771. Sequence AGAATGGGGTTACCAAAGATCAGGGAAACGCTTG has a PBM binding z-score of 5.05. Work on GTTACAGGGTCAAGGCCAGAGTACGCGTATTGAT yielded a PBM binding z-score of 5.59. ATATGTAGGATAGCTGGGGTCATTCAGACTAGGC was tested, and the PBM binding z-score was 4.6. TACCCTAGGTCATTCAGGGGCCAGTATAGAAAGC gave a PBM binding z-score of 3.81. Work on CCTACTGGACCAAGGTCATTGATCAGTCAAAGCA yielded a PBM binding z-score of 3.97. With AGTCAAAGTTCATCTAGGTAACATAAGATATGCT the PBM binding z-score was 5.11. In the case of GCATATAGGTAATACAAGGTCAAAGTCCGATTGT, the PBM binding z-score is reported as 4.21. In the case of CGTCCAAGGTCAATGCTAGATCAGTGAAAGCATT, the PBM binding z-score is reported as 4.78. CCTACTGGGCCATTCAGAGGGCATTGATCATATG showed a PBM binding z-score of 0.726. In the case of CCTACTGGGCCGTTCAGAGGTCATTGATCATATG, the PBM binding z-score is reported as 3.56. In the case of TGTCAATGTTCAAAGGTAACGTAAGTATCCACAC, the PBM binding z-score is reported as 1.3. ATATGTAGGTTATCGGGTCATACAGTTTGCGCAT was tested, and the PBM binding z-score was 5.09. For ATATGTAGGTTACCTGGGGTCATTCAGACTAGGC, the PBM binding z-score was 5.73. TAGCCTAGGTCATTCAGGGGCCAGCATAGAAAGC was tested, and the PBM binding z-score was 3.89. For AGTCAAAGTTGAGGACGAGGTAACGTAAAGCACG, the PBM binding z-score was 0.937. ACTTACGGCTCAACGAGGTTATAGCACGCGTATA was tested, and the PBM binding z-score was 0.734. Sequence CACACTAGGTCACAGAGGTCAAAGTCCGTGCGTA has a PBM binding z-score of 6.51. Work on TCTGCTAGGTCAACGTTGGTCAGCTAATCTGCTA yielded a PBM binding z-score of 3.2. For AGAATGAGGTTACTAAAGATCAGGGAAACGCTTG, the PBM binding z-score was 2.5. For TAGCCTAGGTCATTCAGGGGCAAGTATAGAAAGC, the PBM binding z-score was 3.84. Work on CCTTACGGGTCAAGGTTATAGCCCGGGTGGTACG yielded a PBM binding z-score of 4.97. CCTTACGGGTTACTCCAGGTTATAGCATCGGAGT gave a PBM binding z-score of 1.45. For TCTTGTAGATCGATAGAGGTTAAGAAAGTGCGCT, the PBM binding z-score was 1.48. With CCTTACGGGTCACTCCAGGTCATAGCATCGGAGT the PBM binding z-score was 4.91. In the case of ATATGTAGGTTAGCTGAGGTCATTCAGACTAGGC, the PBM binding z-score is reported as 4.55. TAGCCTAGTTCATGCGGGCCAGTATAGTGTCGGC showed a PBM binding z-score of 0.278. Sequence CAAAATAGGTCACCGGAAGGTCAAAGTCCGCATG has a PBM binding z-score of 6.51. In the case of ATCGAAAGGTCGACCAGGTGAGTATACACCGTTT, the PBM binding z-score is reported as 4.53. For GCTGCTAGGTCAACTGATGGTCATCTAAAGCTCG, the PBM binding z-score was 3.75. Sequence CCTACTGGGCCAAAGGTGATTGATTCCAATGCTC has a PBM binding z-score of 4.5. In the case of CAAACTAGGTCACAGTGGTCAAAGTCCGTGCGTA, the PBM binding z-score is reported as 5. ATATGTAGTTTATCGGGTCATTCAGTTTGCGCAT gave a PBM binding z-score of 3.2. With CAAACTAGGTCACAAAAGGTCAAAGTCGAATGAC the PBM binding z-score was 6.35. TCTAGTTGGTCTAAGGTCACACACTCGAAATGCG showed a PBM binding z-score of 4.7.
